This note sets out measurements from the supplement of paper PMC6555819.

For the assay, the system named is VDR:RXRa (NR concentration 270 nM, RXRa partner concentration 90 nM). Briefly: PBM binding z-score (relative to random genomic background probes); higher = stronger binding; sequences stand for … in GC…GCGATTGACAGCGTAGAATGAAGG
The procedure: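 Protein-binding microarray (Agilent 4x180K custom design, double-stranded 60-nt probes: 5' GC cap, 34-nt variable region, 24-nt constant primer region; full probe sequence given). Purified or IVT nuclear receptor:RXRα heterodimers (3:1 NR:RXRα, mostly 270:90 nM) or homodimers were incubated for 1 h in PBS with 2% milk and no ligand, then detected with Alexa488 antibodies. Fluorescence from o1-orientation probes (~5 replicates averaged) was converted to z-scores against 500 random hg19 background probes. Variable regions are seed direct-repeat (DR0–DR5) sites, all their single-nucleotide variants and half-site ablations.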
CCGAGGAGGTTACGAGGGGGCATTCAGTGCGAAT had a PBM binding z-score of 6.29.
Then CCTACTGGGCCATTCAGAGGTCAATGATCATATG, with 3.4; and CATACAGGGTCGGCTAGGCCAGAGTAGGGACGGC, with 0.863; and CGTCCAAAGTCAAAGGTCAGTGAAGAGATGACGG, with 3.16.
Then TCTGCTAGGTCAACGATGGTCAGTTAATCTGCTA, with 1.62; and CCTACTGGGCCTAAGGTCATTGATTCCAATGCTC, with 3.34; and ATCGAAAGGTCCACGAGGTGAGTATACACCGTTT, with 1.22.
With AGAATGAGGTCATACGTAGATCAGGGAAGAAAGT, the PBM binding z-score turned out to be 5.41.
With TCTTGTAGGTCAATAGAGGTTAAGAAAGTGCGCT, the PBM binding z-score was determined as 4.85.
With CGTCAAAGGTCAGCAGGTCAGTGAAAGCGACGTG, the PBM binding z-score is 5.16.
Take GCATATAGGTAATACAAGGTCAAAGTCCGATTGT: the PBM binding z-score was 4.39.
In the case of CGTCCAAGGTCACAGAGGTCAGTGAATGCCGAGT it was 7.74; in that of TCTAGTTGGTCAAAGGTCACGCACTCGAAATGCG, 6.05.
Regarding CGAACGAGGTCACCAGGACAGTGAAGAGGTTGGA, the PBM binding z-score turned out to be 5.65.
As for AATACGGGGTCACTAGGCCAGAGTAGGTACGAAT, the PBM binding z-score was found to be 6.16.
In the case of CCTACTGGGCCATTCAGAGGGCATTGATCATATG it was 0.0939.
Then TCGAGTAGGTCACGGGGGCATTCAGGGATGAAGA, with 5.82; and CAAACTAGGTCACCGAAAGGTCAAAGTCCGCATG, with 6.46; and GATACAGGGTCAGCTACAGGCCAGAGTATGGAAA, with 2.55.
In the case of CCTAGTTGTTCAGGAGGTCACACACCGGATATGA it was 3.9; in that of TAGCCTAGGTCATGCGGCCCAGTATAGTGTCGGC, 1.77; in that of CCTCGGAGGTCAACAGGAGGTCAGAGCTGCCAGA, 6.19.
Take CGTCAAAGGTCAAGGTAACGTAACAGAAAGCAGC: the PBM binding z-score came to 5.13.
Then GCTTAAGGGTCAAAGGTTATAGCATGAATAGAAT, with 6.45.
On to TCTATTAGTTGATTAGGGCAACCGAAACAGCGGA, for which the PBM binding z-score is 0.711.
Then AATACAAGGTCATCGTAGGCCAGAGTACGCACAG, with 5.17; and CCTACTGGGCCAAAGAGGTCATTGATGCCGATAA, with 5.68.
For TATACAAGGTCAAAGGCCAGAGTACGAATGTCGA, the PBM binding z-score was 4.83.
In the case of CCTACTGGGCCAAAAAGTTCATTGATGCCGATAA it was 3.68.
Take TTGCCAAGGTGAAAGGTCGTTGATGCACGCCTTG: the PBM binding z-score amounted to 3.23.
Consider CAAACTAGGTCACAGTGGTCAAAGTCCGTGCGTA, for which the PBM binding z-score worked out at 4.36.
As for CCTGCTAGGTCATGGTCAGCGAATCTACAGTATG, the PBM binding z-score was determined as 1.5.
As for CCTACGGGGCCACGAAAGGTCATTGATTCAGTGA, the PBM binding z-score amounted to 5.53.
Sequence TCTAGTTGGTCACGGAGGTCCCACACGACGGGTA yielded a PBM binding z-score of 1.19.
Then TCTCGGAGGACACAAAGGTCAGAGCTTTCCAGAG, with 3.68; and CGTCAAAGTTCAACTGAGGTAACGTAAAGCACGC, with 5.16.
Take CGTACAAGGTCAAAGGTCAGTGAAGAGATGACGG: the PBM binding z-score is 6.84.
In the case of ATCTCTAGGTTAAGATAGTTCAGTGAATGCAAAT it was 2.26; in that of CGTCCAAGGTCAAAGGTCAATGAAGAGATGACGG, 7.06.
In the case of CGTCCAAGGTCACGGTCAGTGAAAGAGACTCGAA it was 5.13.
